Consider eleven compounds from PubChem BioAssay (Tox21).

The nature of assay [1]: Human pregnane X receptor (PXR) small molecule agonists, qHTS cell viability counter screen (AID 1346977). Note: nearly all actives have a fitted effect of over 50% in size. The settings on record: PXR-Luc HepG2 viability, CellTiter-Fluor, 24 h; series mostly up to 92.4 µM. An outline of the steps: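 Viability counter screen: CellTiter-Fluor signal in PXR-Luc HepG2 cells, 24hr compound exposure, 37C, 5% CO2.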
In general terms: qHTS replaces the single test concentration by a dilution series.

Assay [2] is described as follows: Caspase-3/7 induction in CHO-K1 cells by small molecules, qHTS cell viability counter screen (AID 1346979). Note: nearly all actives have a fitted effect of over 35% in size. The conditions noted are these: CellTiter-Fluor fluorescence, 17 h; series mostly up to 92.4 µM. An outline of the steps:
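Viability readout by fluorescence (CellTiter-Fluor) on wild-type CHO-K1 cells exposed for 16hr at 37C and 5% CO2 to compounds delivered in DMSO; reagent incubated 1hr before reading.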

Assay [3] in a line: Caspase-3/7 induction in CHO-K1 cells by small molecules, qHTS assay (AID 1346980). Note: nearly all actives have a fitted effect of over 15% in size. The settings on record: CHO-K1 caspase-3/7 induction, Caspase-Glo luminescence, 17 h; series mostly up to 92.4 µM. The method in brief: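 Wild-type CHO-K1 cells exposed to compounds for 17hr at 37 C, 5% CO2. Caspase-3/7 activity then measured by Caspase-Glo 3/7 luminescence after 30min at room temperature.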

Assay [4] is described as follows: Caspase-3/7 induction in HepG2 cells by small molecules, qHTS cell viability counter screen (AID 1346981). Note: nearly all actives have a fitted effect of over 30% in size. The settings on record: CellTiter-Fluor fluorescence, 17 h; series mostly up to 92.4 µM. The method in brief:
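Counter screen for cytotoxicity: HepG2 exposed 16 hr to compounds, then CellTiter-Fluor viability signal (fluorescence, 1 hr reagent incubation).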

Assay [5] addresses Nuclear receptor subfamily 1 group I member 2 (Homo sapiens) (UniProt O75469). Kind of assay: Human pregnane X receptor (PXR) small molecule agonists, qHTS assay (AID 1346982). Note: nearly all actives have a fitted effect of over 35% in size. Note: potency is the fitted concentration of half-maximal effect. The conditions noted are these: PXR-Luc HepG2, CYP3A4 luciferase reporter, 24 h; series mostly up to 92.4 µM. The method in brief: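 Luminescence (ONE-Glo, 30 min RT) after 24 hr compound exposure of PXR-Luc HepG2 cells; cells rested 5 hr post-plating in 5% charcoal-stripped FBS medium.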

Assay [6] deals with Cytochrome P450 2D6 (Homo sapiens) (UniProt P10635). Description: Cytochrome P450 Family 2 Subfamily D Member 6 (CYP2D6) small molecule antagonists: luciferase reporter qHTS assay (AID 1671196). Note: nearly all actives have a fitted effect of over 50% in size. Note: potency is the fitted concentration of half-maximal effect. The conditions noted are these: P450-Glo CYP2D6 enzyme assay, luciferin luminescence, 1 h; series mostly up to 115 µM. The method in brief:
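Inhibition of CYP2D6 was gauged by loss of luminescence, since light produced tracks the luciferin generated from a proluciferin substrate. A 10 min room-temperature preincubation preceded 1 h NADPH-supported turnover.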
Background: Reporter assays use an easily measured gene product as a stand-in for the process of interest.

Assay [7] addresses Cytochrome P450 2C19 (Homo sapiens) (UniProt P33261). Kind of assay: Cytochrome P450 Family 2 Subfamily C Member 19 (CYP2C19) small molecule antagonists: luciferase reporter qHTS assay (AID 1671197). Note: nearly all actives have a fitted effect of over 65% in size. Note: potency is the fitted concentration of half-maximal effect. The conditions noted are these: P450-Glo CYP2C19 enzyme, luciferin luminescence, 1 h; series mostly up to 52.9 µM. The method in brief: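 Quantitative high-throughput screen of the Tox21 library using CYP2C19 with proluciferin substrate. Reaction: NADPH regeneration, 37C, 1 h, after 10 min compound preincubation at room temperature. Readout: luminescence.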

For assay [8], the target named is Cytochrome P450 2C9 (Homo sapiens) (UniProt P11712). Description: Cytochrome P450 Family 2 Subfamily C Member 9 (CYP2C9) small molecule antagonists: luciferase reporter qHTS assay (AID 1671198). Note: nearly all actives have a fitted effect of over 50% in size. Note: potency is the fitted concentration of half-maximal effect. The conditions noted are these: P450-Glo CYP2C9 enzyme assay, luciferin luminescence; series mostly up to 115 µM. The method in brief: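 P450-Glo proluciferin substrate with CYP2C9 enzyme; 10 min RT preincubation, then NADPH regeneration 1 h at 37C; luciferin detection reagent 20 min RT, luminescence in relative luminescence units.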

Assay [9] deals with Cytochrome P450 1A2 (Homo sapiens) (UniProt P05177). Kind of assay: Cytochrome P450 Family 1 Subfamily A Member 2 (CYP1A2) small molecule antagonists: luciferase reporter qHTS assay (AID 1671199). Note: nearly all actives have a fitted effect of over 50% in size. Note: potency is the fitted concentration of half-maximal effect. The conditions noted are these: P450-Glo CYP1A2 enzyme, luciferin luminescence, 1 h; series mostly up to 53 µM. An outline of the steps: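 Signal from luciferin formed by CYP1A2 from a proluciferin substrate is read as luminescence, expressed in relative luminescence units. Compounds sit with enzyme 10 min, NADPH-driven reaction runs 1 h, all at room temperature.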

Assay [10] deals with Cytochrome P450 3A4 (Homo sapiens) (UniProt P08684). Description: Cytochrome P450 Family 3 Subfamily A Member 4 (CYP3A4) small molecule antagonists: luciferase reporter qHTS assay (AID 1671201). Note: nearly all actives have a fitted effect of over 50% in size. Note: potency is the fitted concentration of half-maximal effect. The settings on record: P450-Glo CYP3A4 enzyme, luciferin luminescence, 1 h; series mostly up to 115 µM. The method in brief: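 Relative luminescence units after 20 min with luciferin detection reagent served as read-out. Beforehand, CYP3A4 turned over a proluciferin substrate for 1 h at room temperature with NADPH regeneration, following 10 min compound preincubation.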

The target in assay [11] is Nuclear receptor subfamily 1 group I member 2 (Rattus norvegicus) (UniProt Q9R1A7). Description: Rat pregnane X receptor (rPXR) activation by small molecules, qHTS assay (AID 1346983). Note: nearly all actives have a fitted effect of over 20% in size. The settings on record: rPXR luciferase reporter cells, One-Glo luminescence, 24 h; max activation: hits give high values. The method in brief:
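Cell-based rPXR activation assay: rPXR cells, 2,000 per well, rested 5hr at 37 C, then exposed to compounds in DMSO for 24 hr at 37 C. Luciferase activity read by One-Glo luminescence after 30 min at room temperature.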

For assay [12], the target named is Nuclear receptor subfamily 1 group I member 2 (Homo sapiens) (UniProt O75469). Kind of assay: CYP3A4 induction through human pregnane X receptor (PXR) by small molecules, qHTS assay (AID 1346984). Note: nearly all actives have a fitted effect of over 40% in size. The conditions noted are these: DPX-2 HepG2 PXR, CYP3A4-luciferin luminescence, 24 h; series mostly up to 46.1 µM. An outline of the steps: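 DPX-2 reporter cells; 24h cpd, 37C; Luciferin-IPA 3uM final x3h; One-Glo 30 min RT; lumi read.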

For assay [13] the target is unchanged. Kind of assay: Human pregnane X receptor (PXR) activation by small molecules, qHTS assay (AID 1346985). Note: nearly all actives have a fitted effect of over 40% in size. The conditions noted are these: DPX-2 HepG2 CYP3A4-luciferase, 24 h; series mostly up to 38.3 µM. The method in brief: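 DPX-2 cells (HepG2 co-transfected with a PXR response element and a CYP3A4-promoter luciferase construct) were seeded at 2,000 per well, rested 5 hr at 37C, then exposed to DMSO-dissolved compounds for 24 hr. Activation was read as luciferase luminescence.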

In assay [14] the target is Voltage-gated inwardly rectifying potassium channel KCNH2 (Homo sapiens) (UniProt Q12809). Kind of assay: Human Ether-a-go-go-Related Gene (hERG) channel small molecule antagonists: fluorescence cell-based qHTS assay (AID 1671200). The settings on record: hERG-U2OS cells, FluxOR thallium flux fluorescence; series mostly up to 76.8 µM. The method in brief: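 Thallium served as the potassium surrogate; its influx into dye-loaded U2OS cells carrying the channel was measured by fluorescence over 2 min.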

The nature of assay [15]: Caspase-3/7 induction in HepG2 cells by small molecules, qHTS assay (AID 1346978). Note: nearly all actives have a fitted effect of over 15% in size. The conditions noted are these: HepG2 caspase-3/7 activation, Caspase-Glo luminescence, 17 h; series mostly up to 92.4 µM. The method in brief: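 Wild-type HepG2 cells, 2,000/well, settled 5 hr at 37 C and 5% CO2, then compound-treated for 17 hr; caspase-3/7 activity read by luminescent Caspase-Glo 3/7 after 30 min at room temperature.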

A number with no mark means an inactive call. Results filed as inconclusive are left out. Calls of active or inactive are those of the source. Calls come from the whole dose curve; as a rule, active = well fitted curve in the direction sought with a large enough effect in the repeat runs; inconclusive = weak or mixed curves; inactive = no such curve, though single readings can be large; an effect the other way counts as inactive or inconclusive.
% is set by controls: 0 for no effect and ±100 for the full control effect.

Cytochrome P450 1A2 (Homo sapiens), sequence (P05177 whole entry, looked up): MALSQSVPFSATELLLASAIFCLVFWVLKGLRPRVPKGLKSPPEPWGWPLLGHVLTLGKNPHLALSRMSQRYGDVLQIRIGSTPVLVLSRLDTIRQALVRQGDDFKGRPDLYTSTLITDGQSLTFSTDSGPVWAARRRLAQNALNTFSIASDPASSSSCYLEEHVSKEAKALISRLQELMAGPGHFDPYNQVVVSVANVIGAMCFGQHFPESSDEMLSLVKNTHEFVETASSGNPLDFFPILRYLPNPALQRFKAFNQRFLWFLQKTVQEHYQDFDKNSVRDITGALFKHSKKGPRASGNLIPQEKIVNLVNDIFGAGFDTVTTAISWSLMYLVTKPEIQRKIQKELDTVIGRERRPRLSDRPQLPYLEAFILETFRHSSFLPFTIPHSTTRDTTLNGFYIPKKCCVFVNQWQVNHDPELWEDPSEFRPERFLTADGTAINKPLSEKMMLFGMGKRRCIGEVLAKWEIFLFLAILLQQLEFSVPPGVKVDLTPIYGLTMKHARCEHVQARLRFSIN
Cytochrome P450 2D6 (Homo sapiens), sequence (P10635 whole entry, looked up): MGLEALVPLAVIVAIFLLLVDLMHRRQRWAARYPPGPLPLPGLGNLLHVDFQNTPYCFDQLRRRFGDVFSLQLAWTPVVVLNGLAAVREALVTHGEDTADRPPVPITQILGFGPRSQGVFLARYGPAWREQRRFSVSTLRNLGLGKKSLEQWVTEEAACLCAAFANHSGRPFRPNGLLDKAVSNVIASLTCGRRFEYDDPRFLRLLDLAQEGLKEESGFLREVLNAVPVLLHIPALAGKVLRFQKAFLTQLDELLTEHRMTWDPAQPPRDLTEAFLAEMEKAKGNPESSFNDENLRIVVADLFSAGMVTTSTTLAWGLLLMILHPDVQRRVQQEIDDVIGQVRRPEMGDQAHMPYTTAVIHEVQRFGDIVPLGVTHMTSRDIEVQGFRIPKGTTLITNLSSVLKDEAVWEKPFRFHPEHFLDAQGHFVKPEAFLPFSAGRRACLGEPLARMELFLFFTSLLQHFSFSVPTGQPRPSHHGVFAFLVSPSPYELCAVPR
Cytochrome P450 2C9 (Homo sapiens), sequence (P11712 whole entry, looked up): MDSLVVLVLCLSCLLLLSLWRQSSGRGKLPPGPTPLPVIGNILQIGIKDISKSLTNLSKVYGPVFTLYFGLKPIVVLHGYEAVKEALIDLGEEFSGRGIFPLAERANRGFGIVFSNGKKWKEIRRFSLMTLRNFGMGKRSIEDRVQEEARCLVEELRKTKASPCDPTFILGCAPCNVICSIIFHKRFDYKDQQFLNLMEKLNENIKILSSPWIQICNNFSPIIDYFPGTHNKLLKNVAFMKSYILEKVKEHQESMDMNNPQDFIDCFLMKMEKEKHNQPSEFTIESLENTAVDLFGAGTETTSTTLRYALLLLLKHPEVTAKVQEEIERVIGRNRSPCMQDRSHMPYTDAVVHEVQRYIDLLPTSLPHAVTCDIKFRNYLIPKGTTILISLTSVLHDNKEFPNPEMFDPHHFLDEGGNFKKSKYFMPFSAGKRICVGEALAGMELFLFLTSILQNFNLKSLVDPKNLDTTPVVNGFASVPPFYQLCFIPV
Nuclear receptor subfamily 1 group I member 2 (Homo sapiens), sequence (O75469 whole entry, looked up): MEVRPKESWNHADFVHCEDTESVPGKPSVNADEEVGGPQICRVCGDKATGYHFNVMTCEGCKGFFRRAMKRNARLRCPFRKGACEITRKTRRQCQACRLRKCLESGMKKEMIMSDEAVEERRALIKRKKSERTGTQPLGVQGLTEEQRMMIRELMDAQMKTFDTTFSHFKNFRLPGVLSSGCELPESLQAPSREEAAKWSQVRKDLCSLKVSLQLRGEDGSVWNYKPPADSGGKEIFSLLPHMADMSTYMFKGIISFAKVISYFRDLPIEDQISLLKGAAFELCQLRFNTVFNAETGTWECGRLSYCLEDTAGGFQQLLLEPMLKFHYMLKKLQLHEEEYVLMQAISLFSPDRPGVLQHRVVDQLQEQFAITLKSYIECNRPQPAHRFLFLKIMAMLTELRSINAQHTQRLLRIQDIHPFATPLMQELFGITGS
Voltage-gated inwardly rectifying potassium channel KCNH2 (Homo sapiens), sequence (Q12809 whole entry, looked up): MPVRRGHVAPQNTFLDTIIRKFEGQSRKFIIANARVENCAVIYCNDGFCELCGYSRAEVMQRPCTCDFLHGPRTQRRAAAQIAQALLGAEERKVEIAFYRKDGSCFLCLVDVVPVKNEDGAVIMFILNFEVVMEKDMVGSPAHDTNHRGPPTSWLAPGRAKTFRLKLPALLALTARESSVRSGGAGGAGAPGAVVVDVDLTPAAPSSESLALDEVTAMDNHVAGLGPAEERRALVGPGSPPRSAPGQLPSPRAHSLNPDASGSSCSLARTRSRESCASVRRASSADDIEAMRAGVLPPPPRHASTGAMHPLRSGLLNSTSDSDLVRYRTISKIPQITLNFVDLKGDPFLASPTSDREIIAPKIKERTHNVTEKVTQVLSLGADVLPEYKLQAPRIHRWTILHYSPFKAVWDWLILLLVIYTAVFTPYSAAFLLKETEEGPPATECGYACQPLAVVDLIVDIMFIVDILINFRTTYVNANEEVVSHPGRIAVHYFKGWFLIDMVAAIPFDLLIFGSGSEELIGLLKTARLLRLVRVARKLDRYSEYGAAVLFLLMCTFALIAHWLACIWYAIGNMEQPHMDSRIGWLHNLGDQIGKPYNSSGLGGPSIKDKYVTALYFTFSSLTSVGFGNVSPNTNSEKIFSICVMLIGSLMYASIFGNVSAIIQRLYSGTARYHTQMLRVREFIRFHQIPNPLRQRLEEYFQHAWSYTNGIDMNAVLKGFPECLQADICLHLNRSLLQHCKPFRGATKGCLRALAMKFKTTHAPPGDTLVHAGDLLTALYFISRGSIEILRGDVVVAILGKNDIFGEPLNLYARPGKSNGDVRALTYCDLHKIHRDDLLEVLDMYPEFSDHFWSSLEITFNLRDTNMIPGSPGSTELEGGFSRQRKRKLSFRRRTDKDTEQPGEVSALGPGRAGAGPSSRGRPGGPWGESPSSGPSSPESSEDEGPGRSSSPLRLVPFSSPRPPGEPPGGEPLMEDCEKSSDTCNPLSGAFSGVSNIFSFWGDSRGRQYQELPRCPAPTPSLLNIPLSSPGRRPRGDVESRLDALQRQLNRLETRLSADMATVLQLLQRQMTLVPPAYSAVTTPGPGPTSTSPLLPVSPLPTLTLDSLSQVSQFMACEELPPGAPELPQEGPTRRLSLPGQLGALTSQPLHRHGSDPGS
Cytochrome P450 2C19 (Homo sapiens), sequence (P33261 whole entry, looked up): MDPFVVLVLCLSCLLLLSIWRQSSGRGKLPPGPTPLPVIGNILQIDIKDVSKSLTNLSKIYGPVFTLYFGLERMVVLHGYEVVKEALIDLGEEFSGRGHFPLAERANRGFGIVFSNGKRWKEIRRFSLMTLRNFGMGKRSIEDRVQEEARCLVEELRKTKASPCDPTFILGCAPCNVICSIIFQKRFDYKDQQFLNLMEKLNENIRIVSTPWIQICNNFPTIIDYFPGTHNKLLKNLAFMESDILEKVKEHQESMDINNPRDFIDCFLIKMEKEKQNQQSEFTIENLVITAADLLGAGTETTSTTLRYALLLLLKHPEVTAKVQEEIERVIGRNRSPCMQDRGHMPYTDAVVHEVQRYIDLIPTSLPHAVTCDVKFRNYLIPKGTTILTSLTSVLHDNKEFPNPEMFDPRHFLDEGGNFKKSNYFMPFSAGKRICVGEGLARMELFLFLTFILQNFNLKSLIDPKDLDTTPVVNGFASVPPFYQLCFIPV
Nuclear receptor subfamily 1 group I member 2 (Rattus norvegicus), sequence (Q9R1A7 whole entry, looked up): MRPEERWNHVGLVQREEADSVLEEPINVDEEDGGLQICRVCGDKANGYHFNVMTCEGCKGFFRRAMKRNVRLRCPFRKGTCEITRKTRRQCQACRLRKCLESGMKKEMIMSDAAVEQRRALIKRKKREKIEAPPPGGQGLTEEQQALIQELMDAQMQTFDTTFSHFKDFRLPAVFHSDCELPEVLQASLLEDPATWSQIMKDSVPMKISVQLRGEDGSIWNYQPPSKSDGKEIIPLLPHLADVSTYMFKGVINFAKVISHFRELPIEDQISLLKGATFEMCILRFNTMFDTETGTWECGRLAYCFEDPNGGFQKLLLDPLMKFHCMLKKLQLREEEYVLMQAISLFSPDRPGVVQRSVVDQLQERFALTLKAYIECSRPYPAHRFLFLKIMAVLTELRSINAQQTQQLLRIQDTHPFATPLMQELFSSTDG
Cytochrome P450 3A4 (Homo sapiens), sequence (P08684 whole entry, looked up): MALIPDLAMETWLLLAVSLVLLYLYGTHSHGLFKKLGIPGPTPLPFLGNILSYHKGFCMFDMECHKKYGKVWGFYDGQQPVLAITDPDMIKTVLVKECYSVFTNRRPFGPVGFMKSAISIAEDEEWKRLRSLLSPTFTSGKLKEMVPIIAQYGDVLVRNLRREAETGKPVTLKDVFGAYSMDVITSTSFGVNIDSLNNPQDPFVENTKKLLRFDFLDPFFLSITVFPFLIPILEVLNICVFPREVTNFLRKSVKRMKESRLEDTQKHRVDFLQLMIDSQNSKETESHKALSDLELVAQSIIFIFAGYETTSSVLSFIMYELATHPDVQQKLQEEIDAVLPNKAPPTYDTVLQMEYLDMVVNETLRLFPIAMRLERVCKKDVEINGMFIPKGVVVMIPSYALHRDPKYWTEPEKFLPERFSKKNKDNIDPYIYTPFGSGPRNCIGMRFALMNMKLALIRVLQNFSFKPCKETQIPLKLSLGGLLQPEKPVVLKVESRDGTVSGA

Regarding `COC(=O)Nc1ccc(Cl)c(Cl)c1`, the Potency entry in assay [1], in assay [2], in assay [4], in [6] and in assay [10] was “inactive” throughout. In assay [3], the compound was called inactive. Further, the Potency was 60.8 µM (active) in assay [5], 17.7 µM (active) in assay [7], 70.6 µM (active) in assay [8] and 5.61 µM (active) in assay [9].

With `C[N+]12CCC(CC1)C(OC(=O)C(O)(c1ccccc1)c1ccccc1)C2` (configuration not stated), the Potency entry in assay [1], in [2], in assay [4], in assay [5], in [12] and in assay [13] was “inactive” throughout. Further, the Potency entry in assay [7], in assay [8], in assay [14] and in [10] was “inactive” each time. Moreover, in assay [3], the compound was called inactive. Further, the max activation in assay [11] is -2.26%.

As to `O=C1CCCCCCCCCCCCCCO1`, the Potency entry in assay [1], in [2], in [4], in [5], in [6] and in assay [7] was “inactive” throughout. In [3], the outcome was inactive.

For `CCCCN(CCC(=O)OCC)C(C)=O`, the Potency entry in [1], in [2], in assay [4], in assay [5], in [6] and in assay [8] was “inactive” throughout. The Potency entry in [14] and in assay [10] was “inactive” in each case. The compound was called inactive in assay [3]. Also, the Potency in assay [7] is 35.6 µM (active).

On to `O=C(c1ccccc1O)c1ccccc1O`, for which the Potency entry in assay [1], in assay [4] and in assay [14] was “inactive” each time. Moreover, the call in assay [15] and in [3] was inactive. The Potency is 60.5 µM (active) in [5]; 24.9 µM (active) in [6]; 11.1 µM (active) in assay [7]; 62.6 µM (active) in assay [8]; 3.52 µM (active) in assay [9].

As to `CC(C)CCCO`, the Potency result in [1], in assay [4], in assay [5], in [6], in assay [7] and in [8] was “inactive” each time. The Potency entry in [9] and in [10] was “inactive” each time. Moreover, the compound was classed as inactive in [15] and in [3].

Consider `Cc1ccc(C(=O)c2ccccc2)cc1`, for which the Potency result in assay [1], in assay [2], in assay [5] and in assay [10] was “inactive” each time. Besides, the outcome in [15] and in assay [3] was inactive. The values for the Potency in [7], in [8] and in [9] were 10 µM (active), 31.7 µM (active) and 31.7 µM (active), respectively.

On to `Cc1ncc(COP(=O)(O)O)c(C=O)c1O`, for which the Potency result in assay [1], in assay [2], in [12], in [13], in assay [6] and in assay [7] was “inactive” each time. Moreover, the Potency result in assay [8], in assay [14] and in assay [10] was “inactive” each time. Also, the compound was classed as inactive in assay [15] and in assay [3]. The max activation in [11] was -2.51%. The Potency in assay [9] is 17.4 µM (active).

Take `O=S(=O)(O)c1cccc2ccccc12`: the Potency entry in assay [1], in assay [2], in assay [5], in assay [6] and in assay [10] was “inactive” throughout. Besides, the outcome in assay [15] and in assay [3] was inactive.

With `CCC1C(=O)OCC1Cc1cncn1C` (configuration not stated), the Potency result in [1], in [4], in [5], in [12], in assay [13] and in [6] was “inactive” each time. Besides, the Potency result in assay [7], in [9] and in assay [14] was “inactive” throughout. The compound was classed as inactive in assay [15] and in [3]. Moreover, the max activation in [11] was -2.44%. Also, the Potency in assay [10] was 11 µM (active).

For the compound `CCOC(=O)COC(=O)c1ccccc1C(=O)OCC`, the Potency result in assay [1], in assay [4], in [5], in assay [6], in [14] and in assay [10] was “inactive” in each case. The outcome in [15] and in assay [3] was inactive. For the same compound, the figures for the Potency in assay [7], in assay [8] and in assay [9] were 20 µM (active), 31.7 µM (active) and 7.96 µM (active), respectively.
